The record followed here is PubChem BioAssay (Tox21).

Each structure is given as a SMILES string. Values joined by “and” are separate entries in the source; they are usually repeats but may differ in a detail not shown here. Identical values can stand only once. Inconclusive results are not listed. More than one record can exist for a structure, and the calls need not agree. Active and inactive are the calls of the source. Unless noted, the call rests on the fitted dose curve; in most records, active means well fitted curve in the direction sought with a large enough effect in the repeat runs; inconclusive means weak or mixed curves; inactive means no such curve, though single readings can be large; an effect the other way counts as inactive or inconclusive.

A short description of assay [1]: qHTS assay to identify small molecule antagonists of the glucocorticoid receptor (GR) signaling pathway - cell viability counter screen (AID 720693). Further: nearly all actives have a fitted effect of over 55% in size. Further: potency means the concentration at half of the fitted maximal effect.
Assay [2] can be described thus: qHTS assay for identifying genotoxic compounds that show differential cytotoxicity against isogenic chicken DT40 cell lines with known DNA damage response pathways - wild type cell line (AID 743012). Further: nearly all actives have a fitted effect of over 60% in size. Further: potency means the concentration at half of the fitted maximal effect. An outline of the steps:
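Quantitative HTS on parental DT40 cells: 40 h compound treatment at 37 C/5% CO2, with viability then determined by CellTiter-Glo luminescence. Values serve as the DNA repair-proficient reference for differential cytotoxicity.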

A short description of assay [3]: qHTS assay for identifying genotoxic compounds that show differential cytotoxicity against isogenic chicken DT40 cell lines with known DNA damage response pathways - Rev3 mutant cell line (AID 743014). Further: nearly all actives have a fitted effect of over 55% in size. Further: potency means the concentration at half of the fitted maximal effect.
The nature of assay [4]: qHTS assay for identifying genotoxic compounds that show differential cytotoxicity against isogenic chicken DT40 cell lines with known DNA damage response pathways - Rad54/Ku70 mutant cell line (AID 743015). Further: nearly all actives have a fitted effect of over 60% in size. Further: potency means the concentration at half of the fitted maximal effect.
Assay [5] can be described thus: qHTS assay to identify small molecule antagonists of the androgen receptor (AR) signaling pathway - cell viability counter screen (AID 743033; further: nearly all actives have a fitted effect of over 45% in size; further: potency means the concentration at half of the fitted maximal effect).
For assay [6], the target named is Androgen receptor (Homo sapiens) (UniProt P10275). The assay is described as follows: qHTS assay to identify small molecule antagonists of the androgen receptor (AR) signaling pathway (AID 743035; active means well fitted inhibition curve with a large enough effect in the signal ratio in the repeat runs, not every such curve was filed as active; the % refers to the signal ratio; further: potency means the concentration at half of the fitted maximal effect). An outline of the steps:
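Cell line: GeneBLAzer AR-UAS-bla GripTite (HEK293). Stimulus: R1881 added after compound. Exposure: 16 h, 37C, 5% CO2. Readout: LiveBLAzer B/G FRET fluorescence after 2 h at room temperature.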

Assay [7] shares this target. The assay is described as follows: qHTS assay to identify small molecule agonists of the androgen receptor (AR) signaling pathway (AID 743036; active means well fitted activation curve with a large enough effect in the signal ratio in the repeat runs, with a control signal flat, not every such curve was filed as active; the % refers to the signal ratio). Put shortly: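 Beta-lactamase under UAS control, stably integrated in HEK293 GripTite cells, reports receptor activation. After 16 h compound treatment, cells received FRET substrate for 2 h at room temperature before fluorescence reading.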

For assay [8] the target is unchanged. The assay is described as follows: qHTS assay to identify small molecule agonists of the androgen receptor (AR) signaling pathway using the MDA cell line (AID 743040; further: nearly all actives have a fitted effect of over 20% in size). An outline of the steps:
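After a 5 h incubation at 37C and 0% CO2, MDA-kb2 reporter cells were dosed with compounds in DMSO and kept 16 h under the same conditions. Luciferase activity was then read as luminescence with ONE-Glo.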

Assay [9] is described as follows: qHTS assay to identify small molecule antagonists of the androgen receptor (AR) signaling pathway using the MDA cell line - cell viability counter screen (AID 743041; further: nearly all actives have a fitted effect of over 45% in size; further: potency means the concentration at half of the fitted maximal effect). Put shortly: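 R1881-driven MDA-kb2 AR-luc cells, 3,000/well, were dosed with library compounds for 16 h; cell health came from CellTiter-Fluor fluorescence in the reporter wells.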
For assay [10], the target named is Androgen receptor (Homo sapiens) (UniProt P10275). In words: qHTS assay to identify small molecule antagonists of the androgen receptor (AR) signaling pathway using the MDA cell line (AID 743042; further: nearly all actives have a fitted effect of over 55% in size; further: potency means the concentration at half of the fitted maximal effect). An outline of the steps:
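Antagonist mode: compounds plus R1881 agonist added to MDA-kb2 AR-luc cells, incubated 16 h at 37C. Luciferase reporter luminescence quantified, with multiplexed CellTiter-Fluor readout for cell viability.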

Chain of Androgen receptor (Homo sapiens) (P10275 whole entry, looked up): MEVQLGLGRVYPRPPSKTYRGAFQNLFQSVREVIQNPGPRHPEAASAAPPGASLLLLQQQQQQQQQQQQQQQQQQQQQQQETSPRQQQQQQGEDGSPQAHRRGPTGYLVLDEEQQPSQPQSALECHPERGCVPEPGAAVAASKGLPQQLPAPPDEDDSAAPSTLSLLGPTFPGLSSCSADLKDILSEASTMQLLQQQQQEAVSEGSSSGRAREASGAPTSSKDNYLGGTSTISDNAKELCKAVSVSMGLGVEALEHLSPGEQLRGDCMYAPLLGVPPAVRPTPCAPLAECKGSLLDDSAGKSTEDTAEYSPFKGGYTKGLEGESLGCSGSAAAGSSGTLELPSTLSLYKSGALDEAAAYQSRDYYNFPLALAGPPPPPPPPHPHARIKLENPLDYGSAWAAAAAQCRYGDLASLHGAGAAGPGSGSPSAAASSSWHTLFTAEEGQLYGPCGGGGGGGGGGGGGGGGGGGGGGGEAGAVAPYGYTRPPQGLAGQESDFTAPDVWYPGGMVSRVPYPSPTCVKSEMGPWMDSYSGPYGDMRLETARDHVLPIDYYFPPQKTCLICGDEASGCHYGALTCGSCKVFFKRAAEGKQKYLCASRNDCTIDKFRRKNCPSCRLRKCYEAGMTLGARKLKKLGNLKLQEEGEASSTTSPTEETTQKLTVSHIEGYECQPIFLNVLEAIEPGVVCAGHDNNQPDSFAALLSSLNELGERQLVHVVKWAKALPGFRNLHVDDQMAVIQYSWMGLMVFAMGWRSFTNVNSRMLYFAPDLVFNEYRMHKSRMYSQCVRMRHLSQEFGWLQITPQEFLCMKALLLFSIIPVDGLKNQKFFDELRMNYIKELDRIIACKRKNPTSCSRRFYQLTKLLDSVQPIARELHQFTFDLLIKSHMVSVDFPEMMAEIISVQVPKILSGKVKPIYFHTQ

Turning to `O=C1NCCN1CCN1CCC(c2cn(-c3ccc(F)cc3)c3ccc(Cl)cc23)CC1`, the Potency in assay [1] is 23.9 µM (active); in assay [2] it was 944 nM (active) and 1.5 µM (active); in assay [3], 1.88 µM (active) and 2.37 µM (active); in assay [4], 1.68 µM (active) and 2.66 µM (active); in assay [5] it was 16.9 µM (active) and 21.3 µM (active); in assay [6], 16.9 µM (active) and 21.3 µM (active). The Potency in assay [9] was 13.3 µM (active) and 21.1 µM (active); in assay [10], 11.9 µM (active) and 18.8 µM (active). In [7], the molecule was called inactive. The Potency result in [8] is “inactive”.
Turning to `Cc1ccc(N)cc1O`, the Potency result in assay [1], in [5] and in assay [8] was “inactive” in each case. Moreover, the figures for the Potency in assay [2], in assay [3] and in [4] were 30.6 µM (active), 56.1 µM (active) and 52 µM (active), respectively.
With `NC(=O)c1ccccc1N`, the Potency result in assay [1], in assay [2], in [3], in assay [4], in assay [5] and in assay [8] was “inactive” throughout. In addition, the Potency result in [9] and in [10] was “inactive” in each case.
Regarding `C[C@@H]1CC[C@H]2C(C)(C)[C@H]3C[C@@]12CC[C@@]3(C)O`, the Potency entry in assay [1], in [2], in [3], in [4], in assay [5] and in assay [6] was “inactive” in each case. Besides, the Potency entry in [8], in [9] and in [10] was “inactive” throughout. Further, the molecule was classed as inactive in [7].
Regarding `Cc1c(C)n(Cc2ccccc2)c2ccc(C(=O)OCCN(C)C)cc12`, the Potency entry in [1] was “inactive”. Besides, the Potency is 3.76 µM (active) in assay [2], 3.76 µM (active) in assay [3] and 6.68 µM (active) in assay [4].
Take `NC(=O)C(=O)N/N=C/c1ccc([N+](=O)[O-])o1`: the Potency result in [1], in assay [5], in [8] and in [9] was “inactive” in each case. For the same molecule, the Potency in assay [2] is 10.6 µM (active); in [3], 11.9 µM (active); in assay [4] it was 16.8 µM (active).
With `Cc1cc2c(C(C)C)c(O)c(O)c(C=O)c2c(O)c1-c1c(C)cc2c(C(C)C)c(O)c(O)c(C=O)c2c1O`, the Potency in [1] is 9.52 µM (active); in assay [2], 10.6 µM (active); in [3], 13.3 µM (active); in assay [4], 11.9 µM (active); in assay [5], 21.3 µM (active).
`Cc1cc(Nc2ccc(O)cc2)ccc1N`: the Potency result in assay [1] and in [5] was “inactive” in each case. In addition, the Potency in assay [2] was 15.3 µM (active); in assay [3], 13.6 µM (active); in assay [4] it was 13.6 µM (active).
On to `CCCSS/C(CCO)=C(\C)N(C=O)Cc1cnc(C)nc1N`, for which the Potency entry in assay [1], in assay [5], in [8] and in assay [9] was “inactive” throughout. Besides, the Potency is 5.31 µM (active) in assay [2], 8.41 µM (active) in [3] and 13.3 µM (active) in [4]. Also, the molecule was classed as inactive in assay [7].
Take `CC1=C(/C=C/C(C)=C/C=C/C(C)=C/C(=O)Nc2ccc(O)cc2)C(C)(C)CCC1`: the Potency in assay [1] is 44.8 µM (active); in assay [2] it was 9.44 µM (active) and 22.2 µM (active); in [3], 13.3 µM (active) and 9.94 µM (active); in [4], 9.44 µM (active) and 9.94 µM (active); in assay [5] it was “inactive and 44.8 µM (active)”; in assay [6], 23.9 µM (active) and 14.2 µM (active). The Potency was 23.7 µM (active) and 44.4 µM (active) in assay [9]; 29.8 µM (active) and 28 µM (active) in [10]. Also, the Potency entry in assay [8] is “inactive”.
As to `Clc1ccc(C(Cn2ccnc2)OCc2c(Cl)cccc2Cl)c(Cl)c1` (centres undefined), the Potency entry in assay [1], in [5], in assay [8], in [9] and in [10] was “inactive” throughout. The Potency in assay [2] is 11.4 µM (active); in [3] it was 12.7 µM (active); in [4], 11.4 µM (active).
Consider `C=CC(=O)OCC(O)COc1ccccc1` (centres undefined), for which the Potency in assay [1] was 38.9 µM (active); in [2], 24.3 µM (active); in assay [3], 27.3 µM (active); in [4] it was 30.6 µM (active).
With `CCC(C)(C)c1cc(O)c(C(C)(C)CC)cc1O`, the Potency result in assay [1], in assay [5], in [8], in assay [9] and in assay [10] was “inactive” in each case. The Potency in assay [2] was 17.2 µM (active); in assay [3], 21.7 µM (active); in assay [4] it was 17.2 µM (active).
As for `CC(C)c1ccc(O)c(C(C)C)c1`, the Potency entry in [1] and in assay [9] was “inactive” throughout. Besides, the Potency in assay [2] was 54.5 µM (active); in assay [3] it was 54.5 µM (active); in assay [4], 48.6 µM (active); in assay [5] it was 49 µM (active).
Turning to `C[Si](C)(C)Cl`, the Potency result in [1], in [2], in assay [3], in [4], in [5] and in assay [6] was “inactive” each time. Also, the Potency result in assay [8], in assay [9] and in assay [10] was “inactive” in each case. The call in [7] was inactive.
On to `O=C(O)CCn1c2c(c3ccccc31)C[C@H](NS(=O)(=O)c1ccc(F)cc1)CC2`, for which the Potency result in assay [1], in assay [2], in assay [3], in assay [4], in assay [5] and in assay [9] was “inactive” in each case.
In the case of `CO[C@H]1C=CO[C@@]2(C)Oc3c(C)c(O)c4c(O)c(cc(O)c4c3C2=O)NC(=O)/C(C)=C\C=C/[C@H](C)[C@H](O)[C@@H](C)[C@@H](O)[C@@H](C)[C@H](OC(C)=O)[C@@H]1C`, the Potency entry in assay [1] was “inactive”. Further, the Potency result in assay [2] is “inactive and 13.8 µM (active)”; in [3], “inactive and 6.91 µM (active)”; in [4], “inactive and 12.3 µM (active)”; in assay [5] it was “inactive and 49.3 µM (active)”.
